Results as given in the supplement of paper PMC11732987, “Enantioselective OTUD7B fragment discovery through chemoproteomics screening and high-throughput optimisation” (Communications Chemistry, 2025).

Legend:
Experiment in all cases: log2 ratio of Biotin-Ahx-Ub-VS probe labelling (fragment/DMSO); higher = less target engagement (more negative = stronger competition), active = hit call of the paper (q ≤ 0.05, log2 ratio ≤ -1)
Conditions in all cases: compound concentration: 200 uM; treatment time: 3 h
ALG13 = biological target: T1, ALG13 (UniProt Q9NP73)
T1 sequence (whole entry): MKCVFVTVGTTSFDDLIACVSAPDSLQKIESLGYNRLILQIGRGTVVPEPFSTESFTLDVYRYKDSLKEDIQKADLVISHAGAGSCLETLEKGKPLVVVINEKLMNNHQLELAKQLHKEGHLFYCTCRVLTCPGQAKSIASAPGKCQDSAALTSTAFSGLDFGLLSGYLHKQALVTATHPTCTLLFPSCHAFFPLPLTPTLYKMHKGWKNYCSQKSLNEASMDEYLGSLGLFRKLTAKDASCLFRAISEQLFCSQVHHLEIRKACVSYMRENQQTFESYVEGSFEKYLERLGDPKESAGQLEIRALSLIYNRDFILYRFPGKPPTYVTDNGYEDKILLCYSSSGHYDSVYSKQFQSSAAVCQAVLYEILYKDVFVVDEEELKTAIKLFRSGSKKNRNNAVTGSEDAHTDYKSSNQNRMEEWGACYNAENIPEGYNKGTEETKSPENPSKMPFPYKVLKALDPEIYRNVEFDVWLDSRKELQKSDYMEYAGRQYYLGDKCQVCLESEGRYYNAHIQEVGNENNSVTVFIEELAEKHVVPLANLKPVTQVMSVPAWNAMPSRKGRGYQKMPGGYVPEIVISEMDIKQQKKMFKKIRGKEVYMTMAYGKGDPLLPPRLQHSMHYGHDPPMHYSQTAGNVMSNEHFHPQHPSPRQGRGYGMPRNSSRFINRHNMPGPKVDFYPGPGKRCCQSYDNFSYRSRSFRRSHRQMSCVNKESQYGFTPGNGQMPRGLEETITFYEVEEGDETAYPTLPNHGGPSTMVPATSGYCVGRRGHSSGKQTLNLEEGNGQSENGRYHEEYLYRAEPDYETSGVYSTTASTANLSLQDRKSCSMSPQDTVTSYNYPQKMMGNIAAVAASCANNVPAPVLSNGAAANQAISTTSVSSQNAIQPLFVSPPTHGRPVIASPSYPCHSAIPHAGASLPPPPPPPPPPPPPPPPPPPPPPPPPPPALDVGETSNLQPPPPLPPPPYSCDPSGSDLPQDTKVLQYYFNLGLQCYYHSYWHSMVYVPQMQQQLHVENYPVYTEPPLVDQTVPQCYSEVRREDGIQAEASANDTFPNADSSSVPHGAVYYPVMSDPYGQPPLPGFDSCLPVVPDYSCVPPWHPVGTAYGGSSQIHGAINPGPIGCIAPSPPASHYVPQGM
Method in brief: (§1)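 Global-median-normalised Spectronaut label-free quantities were compared by unpaired t-test, and values are average log2 ratios of fragment over vehicle. Only proteins with ≥2 unique peptides were used. HEK293T lysate (495 µg per sample) was treated in triplicate with fragment at 200 µM or vehicle for 3 h and then with Biotin-Ahx-Ub-VS at 0.5 µM final for 1 h. Labelled DUBs were then NeutrAvidin-enriched, digested with LysC and trypsin, and run by diaPASEF LC-MS/MS.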

ATXN3 = ATXN3 (UniProt P54252)
ATXN3, sequence (P54252 whole entry): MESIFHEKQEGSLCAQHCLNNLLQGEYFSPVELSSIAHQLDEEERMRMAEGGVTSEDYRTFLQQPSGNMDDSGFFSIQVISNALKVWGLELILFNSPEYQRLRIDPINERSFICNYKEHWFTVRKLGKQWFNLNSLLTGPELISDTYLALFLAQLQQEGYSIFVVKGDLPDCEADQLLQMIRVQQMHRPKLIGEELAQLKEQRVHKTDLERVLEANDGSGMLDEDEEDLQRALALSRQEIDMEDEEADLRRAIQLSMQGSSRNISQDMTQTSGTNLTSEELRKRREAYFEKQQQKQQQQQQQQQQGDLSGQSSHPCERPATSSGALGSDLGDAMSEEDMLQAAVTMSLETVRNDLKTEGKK
Method in brief: as §1

BAP1 = biological target: T2, BAP1 (UniProt Q92560)
T2 sequence (whole entry): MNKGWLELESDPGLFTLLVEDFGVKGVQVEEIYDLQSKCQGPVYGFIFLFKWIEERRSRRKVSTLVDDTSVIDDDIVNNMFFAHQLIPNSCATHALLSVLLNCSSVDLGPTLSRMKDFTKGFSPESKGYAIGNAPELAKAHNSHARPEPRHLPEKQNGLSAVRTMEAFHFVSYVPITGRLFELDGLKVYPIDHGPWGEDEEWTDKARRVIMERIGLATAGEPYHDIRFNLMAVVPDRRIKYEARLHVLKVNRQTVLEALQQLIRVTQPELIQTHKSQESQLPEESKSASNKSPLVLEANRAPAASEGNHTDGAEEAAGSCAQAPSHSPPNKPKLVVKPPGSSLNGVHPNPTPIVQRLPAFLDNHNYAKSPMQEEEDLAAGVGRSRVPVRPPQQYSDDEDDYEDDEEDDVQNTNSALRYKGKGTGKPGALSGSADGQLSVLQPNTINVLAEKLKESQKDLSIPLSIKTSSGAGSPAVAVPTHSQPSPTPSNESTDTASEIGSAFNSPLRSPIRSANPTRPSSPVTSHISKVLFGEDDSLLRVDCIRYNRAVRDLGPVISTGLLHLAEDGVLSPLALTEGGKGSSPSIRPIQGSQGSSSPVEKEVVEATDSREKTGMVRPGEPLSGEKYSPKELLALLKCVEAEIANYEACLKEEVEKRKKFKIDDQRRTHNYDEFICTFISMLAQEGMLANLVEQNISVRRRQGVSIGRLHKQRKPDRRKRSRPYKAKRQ
Method in brief: as §1

EIF3F = EIF3F (UniProt O00303)
EIF3F, sequence (O00303 whole entry): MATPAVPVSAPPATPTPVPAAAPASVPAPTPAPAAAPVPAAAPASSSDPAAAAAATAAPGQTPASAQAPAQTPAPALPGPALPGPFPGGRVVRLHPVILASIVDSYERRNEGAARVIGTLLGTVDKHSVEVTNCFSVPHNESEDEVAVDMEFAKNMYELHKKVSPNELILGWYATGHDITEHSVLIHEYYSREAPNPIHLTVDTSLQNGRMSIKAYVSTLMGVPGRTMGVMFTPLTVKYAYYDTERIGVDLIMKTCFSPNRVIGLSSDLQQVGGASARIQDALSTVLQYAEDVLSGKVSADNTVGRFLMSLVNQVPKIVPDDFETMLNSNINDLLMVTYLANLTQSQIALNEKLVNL
Method in brief: as §1

EIF3H = EIF3H (UniProt O15372)
EIF3H, sequence (O15372 whole entry): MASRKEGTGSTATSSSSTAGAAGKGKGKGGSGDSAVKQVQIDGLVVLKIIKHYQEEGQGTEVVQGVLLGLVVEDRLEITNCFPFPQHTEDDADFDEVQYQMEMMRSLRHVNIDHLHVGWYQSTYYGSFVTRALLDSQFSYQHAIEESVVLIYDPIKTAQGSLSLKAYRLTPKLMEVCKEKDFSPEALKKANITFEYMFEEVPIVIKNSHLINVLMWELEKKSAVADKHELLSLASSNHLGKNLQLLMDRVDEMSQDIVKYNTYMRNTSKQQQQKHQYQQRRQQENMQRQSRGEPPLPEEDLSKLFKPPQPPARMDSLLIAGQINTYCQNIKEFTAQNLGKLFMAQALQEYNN
Method in brief: as §1

FAM105A = biological target: T3, FAM105A (UniProt Q9NUU6)
T3 sequence (whole entry): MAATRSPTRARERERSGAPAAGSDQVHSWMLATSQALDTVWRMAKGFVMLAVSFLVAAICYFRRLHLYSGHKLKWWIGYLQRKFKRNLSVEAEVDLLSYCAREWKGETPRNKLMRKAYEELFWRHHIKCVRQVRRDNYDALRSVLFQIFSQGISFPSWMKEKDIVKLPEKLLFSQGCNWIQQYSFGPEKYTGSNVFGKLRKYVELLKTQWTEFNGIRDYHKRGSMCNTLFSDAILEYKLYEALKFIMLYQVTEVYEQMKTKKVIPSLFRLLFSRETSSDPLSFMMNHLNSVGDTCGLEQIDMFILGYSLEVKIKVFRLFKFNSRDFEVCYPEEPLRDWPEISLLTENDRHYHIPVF
Method in brief: as §1

OTUB1 = OTUB1 (UniProt Q96FW1)
OTUB1, sequence (Q96FW1 whole entry): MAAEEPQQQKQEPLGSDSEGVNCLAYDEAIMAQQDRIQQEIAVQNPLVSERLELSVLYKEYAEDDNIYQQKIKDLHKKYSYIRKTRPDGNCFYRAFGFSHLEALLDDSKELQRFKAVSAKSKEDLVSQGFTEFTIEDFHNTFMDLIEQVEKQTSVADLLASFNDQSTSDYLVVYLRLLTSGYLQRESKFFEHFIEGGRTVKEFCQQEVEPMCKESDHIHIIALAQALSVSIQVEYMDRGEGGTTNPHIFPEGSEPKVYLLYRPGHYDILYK
Method in brief: as §1

OTUD4 = biological target: T4, OTUD4 (UniProt Q01804)
T4 sequence (whole entry): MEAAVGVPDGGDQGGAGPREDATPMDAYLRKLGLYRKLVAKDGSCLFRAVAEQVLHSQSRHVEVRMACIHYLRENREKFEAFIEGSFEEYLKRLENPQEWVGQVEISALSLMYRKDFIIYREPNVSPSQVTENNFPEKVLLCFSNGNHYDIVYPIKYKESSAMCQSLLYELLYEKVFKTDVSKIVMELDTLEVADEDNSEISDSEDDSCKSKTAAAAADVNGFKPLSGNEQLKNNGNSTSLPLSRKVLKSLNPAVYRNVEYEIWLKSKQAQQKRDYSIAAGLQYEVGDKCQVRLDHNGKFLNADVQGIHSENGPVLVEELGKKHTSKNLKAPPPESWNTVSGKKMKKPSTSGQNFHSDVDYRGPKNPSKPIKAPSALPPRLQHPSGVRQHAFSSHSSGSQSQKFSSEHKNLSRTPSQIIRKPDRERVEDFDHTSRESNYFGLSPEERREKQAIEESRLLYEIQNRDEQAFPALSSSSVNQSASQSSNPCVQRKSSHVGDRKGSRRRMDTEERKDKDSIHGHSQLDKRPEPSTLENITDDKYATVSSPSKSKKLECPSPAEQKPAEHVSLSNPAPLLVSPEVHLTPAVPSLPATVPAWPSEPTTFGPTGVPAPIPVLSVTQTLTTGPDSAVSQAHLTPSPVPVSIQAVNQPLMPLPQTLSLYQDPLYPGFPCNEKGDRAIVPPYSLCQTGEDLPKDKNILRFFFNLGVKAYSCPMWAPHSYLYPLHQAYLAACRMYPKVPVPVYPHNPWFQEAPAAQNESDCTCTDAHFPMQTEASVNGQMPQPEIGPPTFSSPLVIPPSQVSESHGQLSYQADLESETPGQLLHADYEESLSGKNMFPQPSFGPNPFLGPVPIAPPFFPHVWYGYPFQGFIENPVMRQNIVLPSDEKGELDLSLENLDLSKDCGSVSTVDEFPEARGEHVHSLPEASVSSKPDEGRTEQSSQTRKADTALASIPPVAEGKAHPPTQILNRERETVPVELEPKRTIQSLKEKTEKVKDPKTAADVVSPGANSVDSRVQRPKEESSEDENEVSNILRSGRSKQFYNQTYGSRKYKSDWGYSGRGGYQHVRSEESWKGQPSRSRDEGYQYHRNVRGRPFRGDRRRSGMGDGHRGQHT
Method in brief: as §1

OTUD5 = biological target: T5, OTUD5 (UniProt Q96G74)
T5 sequence (whole entry): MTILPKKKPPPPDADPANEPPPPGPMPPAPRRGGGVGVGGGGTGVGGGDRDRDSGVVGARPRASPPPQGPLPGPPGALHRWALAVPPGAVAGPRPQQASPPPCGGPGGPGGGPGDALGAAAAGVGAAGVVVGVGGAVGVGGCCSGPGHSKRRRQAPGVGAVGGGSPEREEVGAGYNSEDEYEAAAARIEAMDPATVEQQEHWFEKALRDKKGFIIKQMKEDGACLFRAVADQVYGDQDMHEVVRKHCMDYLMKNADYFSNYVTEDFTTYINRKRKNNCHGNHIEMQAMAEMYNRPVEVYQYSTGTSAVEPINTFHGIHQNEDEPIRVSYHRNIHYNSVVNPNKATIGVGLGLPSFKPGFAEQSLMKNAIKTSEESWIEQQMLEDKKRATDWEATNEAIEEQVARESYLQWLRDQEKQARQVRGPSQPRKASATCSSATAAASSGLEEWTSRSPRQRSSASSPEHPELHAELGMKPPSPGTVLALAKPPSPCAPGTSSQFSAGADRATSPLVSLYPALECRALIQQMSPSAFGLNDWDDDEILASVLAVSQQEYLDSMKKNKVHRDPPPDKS
Method in brief: as §1

Measured: log2 ratio of Biotin-Ahx-Ub-VS probe labelling

Cc1cccc2nc(CCNC(=O)CCl)cn12.Cl
inactive: ALG13 -0.496 | ATXN3 -0.436 | BAP1 -0.904 | EIF3F -0.438 | EIF3H -0.726 | FAM105A -0.0367 | OTUB1 -0.236 | OTUD4 -0.21 | OTUD5 -0.495
